The list is not random: actives were taken first. Their share in the collection is about 6.7%.
T cruzi growth-1 = inhibitors of T. cruzi proliferation; T. cruzi beta-gal in NIH3T3, GalScreen luminescence, 90 h; inhibition, % at 8.34 µM; 5.9% of 77,000 active;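 active = mean inhibition above about 93%, with at least 55% of replicates each passing it, limit read from the data, passing the limit was not always enough; inconclusive = only one of those two conditions holds; inactive = neither condition holds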
Pf Dd2 inh = inhibitors of Plasmodium falciparum Dd2 growth; 2.3% of 94,000 active; P. falciparum Dd2 growth, SYBR Green, 72 h; stronger effect = lower value; activity change, % at 10 µM; in the data active = activity change below about -80%; inconclusive = no clear call, values can overlap the other calls
C diff HTS = blocks growth of Clostridium difficile | Clostridium difficile clinical isolate growth, OD600, 24 h; stronger effect = lower value | growth activity, negative = inhibition, % at 16 µg/mL (by protocol) | 0.25% of 86,000 active;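 active = mean growth activity at or below -80% and every replicate also at or below -80%; inconclusive = mean at or below -80% but some replicate above -80%; inactive = mean growth activity above -80%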;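 note: 0% = DMSO wells and -100% = levofloxacin 16 µg/mL wells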
T cruzi growth-2 = inhibitors of T. cruzi proliferation | shares compounds with T cruzi growth-1 | T. cruzi beta-gal in NIH3T3, GalScreen luminescence, 90 h | inhibition, % at 8.35 µM | 72% of 5,600 active | AID 651739;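 active = mean replicate inhibition above about 95% and at least 55% of replicates individually reaching it, limit read from the data; inconclusive = only one of the two criteria is met; inactive = neither criterion is met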
T cruzi growth-3 = inhibitors of T. cruzi proliferation; shares compounds with T cruzi growth-1; T. cruzi beta-gal in NIH3T3, GalScreen luminescence, 90 h; inhibition, % at 2.09 µM; 21% of 5,600 active; AID 651740;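 active = mean inhibition above about 95%, with at least 55% of replicates also reaching it, limit read from the data; inconclusive = meets just one of the two conditions; inactive = meets neither condition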;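 note: plate controls were neutral control median for no effect and positive control median for full effect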
3T3 cytotox = cytotoxicity in mouse NIH/3T3 fibroblasts; shares compounds with T cruzi growth-1; 14% of 5,600 active; cytotoxicity (signal decrease), % at 8.35 µM; AID 651742; NIH/3T3 viability, CellTiter-Glo ATP luminescence, 90 h;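 active = mean signal decrease across replicates above about 35% based on untreated-well scatter, with enough replicates individually passing, limit read from the data; inconclusive = no rule stated though some were filed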;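 note: 0% = median of neutral control wells and 100% = median of positive control wells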
3T3 cytotox 2 = cytotoxicity in mouse NIH/3T3 fibroblasts | shares compounds with T cruzi growth-1 | NIH/3T3 viability, CellTiter-Glo ATP luminescence, 90 h | inhibition, % at 24.9 µM | 56% of 5,600 active | AID 651744;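 active = mean loss of cell viability signal at or above a set limit, and enough replicates individually reaching it; inconclusive = meets only the mean limit or only the replicate share; inactive = meets neither condition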;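 note: 0% = median of neutral control wells and 100% = median of positive control wells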
Starred values were filed as active, the others as inactive; u = inconclusive; x = no result shown.

SMILES	T cruzi growth-1	Pf Dd2 inh	C diff HTS	T cruzi growth-2	T cruzi growth-3	3T3 cytotox	3T3 cytotox 2
CC(C)NC(=O)N(C)C[C@H]1Oc2ccc(NC(=O)Nc3cccc4ccccc34)cc2C(=O)N([C@H](C)CO)C[C@@H]1C	4	15	-6	x	x	x	x
Cc1ccc(S(=O)(=O)Nc2cccc3c2O[C@H](CN(C)S(=O)(=O)c2ccc(C)cc2)[C@H](C)CN([C@H](C)CO)C3=O)cc1	37	-14	-26	x	x	x	x
COc1ccc(S(=O)(=O)N(C)C[C@H]2Oc3ncc(C#CC4(O)CCCC4)cc3C(=O)N([C@H](C)CO)C[C@H]2C)cc1	46	-14	1	x	x	x	x
C[C@@H]1CN([C@H](C)CO)C(=O)c2cc(C#Cc3ccccc3)cnc2O[C@H]1CN(C)C(=O)c1ccccc1F	x	-60	40	x	x	x	x
C/C=C/c1ccc([C@@H]2[C@@H](CO)N3CCCCN(S(=O)(=O)c4ccc(F)cc4)C[C@@H]23)cc1	85	11	0	x	x	x	x
C[C@@H]1CN([C@@H](C)CO)C(=O)c2cc(/C=C/c3ccccc3)cnc2O[C@H]1CN(C)C(=O)Nc1ccccc1F	126*	-51	-11	108*	105*	-3	17
COCc1cn(CC[C@H]2CC[C@@H](NC(=O)Nc3ccc4c(c3)OCO4)[C@@H](CO)O2)nn1	-38	-24	0	x	x	x	x
C[C@H](CO)N1C[C@H](C)[C@@H](CN(C)C(=O)NC2CCCCC2)Oc2ccc(NS(=O)(=O)c3cn(C)cn3)cc2CC1=O	-3	28	-2	x	x	x	x
CCCN1C[C@@H](C)[C@H](OC)CN(C)C(=O)c2cc(NS(=O)(=O)c3ccccc3)ccc2OC[C@@H]1C	-12	-5	x	x	x	x	x
COc1ccc2c3c([nH]c2c1)[C@@H](CO)N(Cc1cccc(F)c1)CC31CN(Cc2ccccn2)C1	x	u	0	x	x	x	x
COc1ccc(S(=O)(=O)N2CC[C@@H]3[C@H](CO)Nc4ccc(-c5ccc(C#N)cc5)cc4[C@@H]32)cc1	109*	-54	0	101*	103*	42*	49*
O=C(C[C@H]1CC[C@H]2[C@@H](COC[C@@H](O)CN2C(=O)Nc2ccc(Cl)c(Cl)c2)O1)NCc1ccc(Cl)c(Cl)c1	85	-4	x	x	x	x	x
COc1ccc(S(=O)(=O)N(C)C[C@H]2OCCCC[C@H](C)Oc3ccc(NC(=O)C4CCCCC4)cc3C(=O)N([C@@H](C)CO)C[C@@H]2C)cc1	106*	u	7	105*	79	0	-26
C[C@H](CO)N1C[C@H](C)[C@@H](CN(C)Cc2ccc(Cl)c(Cl)c2)Oc2c(NC(=O)c3nc4ccccc4s3)cccc2C1=O	102*	-39	10	99*	87	-8	3
Cc1noc(C)c1S(=O)(=O)Nc1ccc2c(c1)C(=O)N([C@@H](C)CO)C[C@H](C)[C@@H](CN(C)Cc1ccc(C(=O)O)cc1)O2	-23	16	x	x	x	x	x
O=C(C[C@H]1CC[C@@H]2[C@H](COC[C@@H](O)CN2Cc2ccc(Oc3ccccc3)cc2)O1)Nc1nccs1	73	-56	79	x	x	x	x
C[C@@H]1CN([C@H](C)CO)C(=O)c2cc(NC(=O)CCC(F)(F)F)ccc2O[C@@H]1CN(C)S(=O)(=O)c1cn(C)cn1	-53	15	x	x	x	x	x
C[C@H]1CN([C@@H](C)CO)C(=O)c2cc(NC(=O)Nc3ccc(F)cc3)ccc2O[C@H]1CN(C)Cc1ccc(-c2ccccc2)cc1	98*	-5	56	102*	103*	32	103*
CN1C(=O)c2cc(NC(=O)c3ccc(F)c(F)c3)ccc2OC[C@@H]2O[C@H](CC(=O)N[C@@H]3CCN(Cc4ccccc4)C3)CC[C@@H]21	108*	x	1	u	87	13	54*
C[C@H]1CN([C@@H](C)CO)S(=O)(=O)c2ccc(C#CC(C)(C)O)cc2O[C@H]1CN(C)Cc1ccc(-c2ccccc2)cc1	124*	-65	20	96*	113*	114*	105*
COc1cccc(-c2ccc3c(c2)O[C@@H](CN(C)C(=O)C2CCCCC2)[C@@H](C)CN([C@H](C)CO)S3(=O)=O)c1	92*	-59	5	98*	72	23	90*
C[C@H](CO)N1C[C@H](C)[C@H](CN(C)C(=O)Nc2ccnc(N3CCOCC3)c2)OCc2ccccc2-c2ccccc2C1=O	110*	15	-5	u	85	4	24
COc1ccc(NC(=O)Nc2ccc3c(c2)C(=O)N([C@@H](C)CO)C[C@@H](C)[C@@H](CN(C)Cc2ccccc2)OCCCC[C@@H](C)O3)cc1	92	-63	-3	x	x	x	x
CC(C)CC#Cc1ccc2c(c1)O[C@@H](CN(C)C(=O)Cc1ccncc1)[C@H](C)CN([C@H](C)CO)S2(=O)=O	73	-74	6	x	x	x	x
COCC(=O)N1CCC2(CC1)CN(Cc1cccc(OC)c1)[C@@H](CO)c1c2c2ccc(OC)cc2n1C	x	-24	0	x	x	x	x
SMILES	T cruzi growth-1	Pf Dd2 inh	C diff HTS	T cruzi growth-2	T cruzi growth-3	3T3 cytotox	3T3 cytotox 2
O=C(Nc1ccc(F)cc1)N[C@H]1CC[C@H](CC(=O)N2CCOCC2)O[C@@H]1CO	8	19	x	x	x	x	x
CC(C)NC(=O)N(C)C[C@@H]1OCCCC[C@@H](C)Oc2ccc(NS(=O)(=O)c3ccc(F)cc3)cc2C(=O)N([C@@H](C)CO)C[C@H]1C	30	x	-3	x	x	x	x
COc1ccccc1S(=O)(=O)N(C)C[C@H]1Oc2cc(C#CCC(C)C)ccc2S(=O)(=O)N([C@@H](C)CO)C[C@@H]1C	u	-70	14	u	114*	24	98*
C[C@@H]1CN([C@@H](C)CO)C(=O)Cc2cc(NC(=O)C3CCCCC3)ccc2O[C@H]1CN(C)S(=O)(=O)c1cccs1	10	-16	4	x	x	x	x
C[C@@H]1CCCCO[C@@H](CN(C)C(=O)Nc2ccc(C(F)(F)F)cc2)[C@H](C)CN([C@@H](C)CO)C(=O)c2cc(NC(=O)Nc3ccccc3)ccc2O1	x	-28	-7	x	x	x	x
COCC#Cc1ccc2c(c1)O[C@@H](CN(C)Cc1cccnc1)[C@H](C)CN([C@H](C)CO)S2(=O)=O	52	-26	-2	x	x	x	x
Cc1ccc(S(=O)(=O)N(C)C[C@@H]2Oc3cc(C#Cc4ccncc4)ccc3S(=O)(=O)N([C@H](C)CO)C[C@H]2C)cc1	79	-79	1	x	x	x	x
CC(C)NC(=O)Nc1ccc2c(c1)C(=O)N([C@H](C)CO)C[C@H](C)[C@H](CN(C)Cc1ccc(C(=O)Nc3ccccc3N)cc1)OCCCC[C@@H](C)O2	x	u	4	x	x	x	x
C[C@@H]1CN([C@H](C)CO)C(=O)c2cc(NC(=O)c3ccncc3)ccc2O[C@@H]1CN(C)Cc1ccc(C(=O)Nc2ccccc2N)cc1	105	-61	x	x	x	x	x
N#Cc1cccc(-c2ccc3c(c2)[C@H]2[C@H](CCN2C(=O)c2ccc4c(c2)OCO4)[C@H](CO)N3)c1	86	-37	-3	x	x	x	x
C[C@@H]1CN([C@@H](C)CO)C(=O)Cc2cc(NS(=O)(=O)c3ccccc3)ccc2O[C@H]1CN(C)S(=O)(=O)c1ccccc1	-13	-22	-6	x	x	x	x
